Results reported in PubChem BioAssay AID504329 (Southern Research Specialized Biocontainment Screening …, 2011).
“And” between values parts separate entries of the source, which are not always exact repeats. Equal values may be shown once. In all, about 340,000 compounds went through this assay and about 1,000 (0.29%) were called active. A selection follows. Measured potencies and affinities stand elsewhere. A number with no mark means an inactive call. Rule as the data show it: inconclusive = inhibition above about 27% without an active follow-up result; inactive = below that.

Test: H1N1 influenza NS1A inhibitors, functional cell based assay (AID 504329)
Conditions: percent inhibition, at 12.5 µM, stronger effect = higher value

SMILES	inhibition
CC(C)C(=O)N1CCC(n2nccc2NC(=O)CCOc2ccccc2)CC1	0.18%
COc1ccc(/C=N/NC(=O)CN2CCS(=O)(=O)CC2)cc1	-0.94%
CCOC(=O)c1[nH]c2c(c1-c1ccccc1)C(=O)CC(c1ccc(OC)c(OC)c1)C2 (stereo unspecified)	8.75%
O=C(NC(Cc1ccccc1)C(=O)O)/C(=C/c1ccccc1)NC(=O)c1ccc(Br)o1 (stereo unspecified)	3.22%
CCCCCn1c(=NC(=O)c2cccnc2)c(C#N)cc2c(=O)n3cccc(C)c3nc21	-3.21%
O=C(COC(=O)c1cccc(S(=O)(=O)NCc2ccccc2)c1)c1ccccc1	3.76%
O=C(NCC(c1cccs1)N1CCOCC1)c1ccc(Cl)c(S(=O)(=O)N2CCOCC2)c1 (stereo unspecified)	-3.43%
CC1CCN(Cc2c(C(=O)N/N=C/c3ccccc3O)nnn2-c2nonc2N)CC1	-0.06%
Nc1nonc1-n1nnc(C(=O)N/N=C/c2ccccc2Br)c1CN1CCCC1	1.45%
O=C(CN1C(=O)c2cccc3cccc1c23)NCC1CCCO1 (stereo unspecified)	7.9%
Cc1[nH]c(=O)c(C#N)c(C)c1CSc1ncccn1	-0.63%
CN(C)c1ccc(NC(=S)c2ccc3ccccc3n2)cc1	5.3%
S=C(Nc1ccccc1)c1ccccn1	3.81%
Cc1cc(C)c2oc(C(=O)N(Cc3ccccc3)C3CCS(=O)(=O)C3)cc(=O)c2c1 (stereo unspecified)	-2.06%
CC1(C)SC2c3ccccc3C(=O)N2C1C(=O)O (stereo unspecified)	-0.07%
CC1(C)S[C@@H]2[C@H](NC(=O)Cc3ccccc3)C(=O)N2[C@H]1C(=O)O	-10.5% and 1.49%
CC(C)C[C@H]1COCCS(=O)(=O)N1Cc1cccc(C(F)(F)F)c1	-20%
O=C(NC1CCCCC1)C1CCN(c2nnnn2-c2ccccc2)CC1	-1.63%
Cc1ccc(SCC(=O)NCc2ccccc2)cc1	-3.04%
Cc1ccccc1NC(=O)N(C(C)C)C(C)C	-12.5%
O=C(Nc1ccccc1NC(=O)NC1CCCCC1)NC1CCCCC1	14%
Nc1c(NC2CCCCC2)c2ccccc2oc1=O	4.37%
Cc1nc(NC(=O)c2cc3c(C)nn(-c4ccccc4)c3s2)sc1C(=O)Nc1ccccc1	0.17%
COc1ccc(N2CC(C(=O)N/N=C/c3ccccc3)CC2=O)cc1 (stereo unspecified)	-7.3%

SMILES	inhibition
CN(C)c1ccc(-c2n(C)c3ccccc3[n+]2C)cc1	28.5%
COc1ccc2c(c1)c(=O)cc(-c1ccccc1)n2C	0.17%
CN(c1ccc(Cl)cc1)c1cc(=O)n(C)c2ccccc12	3.91%
CN(C)c1ccc(/C=N/c2cc(-c3ccccc3)nn2-c2ccccc2)cc1	-1.42%
COc1ccc(-c2cc(-c3ccccc3)[n+](C)c(-c3ccccc3)c2)cc1	-1.4%
C[n+]1c(-c2ccccc2)cc2c(=Cc3ccccc3)c3ccccc3n21	-16.8%
CCCCC1(C)OC(=O)C(=Cc2ccc(N(C)C)cc2)C(=O)O1 (stereo unspecified)	0.99%
CN(C)c1ccc(/C=C2\SC(=O)N(CC(O)Cn3c4ccccc4c4ccccc43)C2=O)cc1 (stereo unspecified)	-1.11%
CC(C)(C)CN1CCNC[C@H]1Cc1cccc2ccccc12	4.41%
CNCC(O)c1cc(OCc2ccccc2)c(OCc2ccccc2)cc1F (stereo unspecified)	2.8%
Cc1cc(Nc2cccc(F)c2)n2c(n1)nc1ccccc12	-4.78%
CC(Sc1nnc(C2CC2)n1C1CC1)C(=O)c1ccc(F)cc1 (stereo unspecified)	-11.2%
Clc1cccc(Cl)c1CSc1nnc([C@@H]2CCCN2)o1	-1.85%
CC(=O)N1CCN(C(=O)COC(=O)CNC(=O)c2ccccc2C)CC1	-1.13%
Cc1ccc(CNCC(O)(c2ccccc2)c2ccc(Cl)cc2)cc1 (stereo unspecified)	6.37%
Cn1c(SCC(=O)N2CCCC2=O)nnc1-c1ccccc1F	6.14%
CN(C)c1ccc(C=c2c3ccccc3n3c2c2ccccc2[n+]3C)cc1	21%
CN(C)c1ccc(/C=C/c2nc3ccccc3c(=O)n2-c2ccc(C(=O)O)cc2)cc1	-25.3%
COc1ccc(C(=O)c2ccc(N(C)C)cc2)c2ccccc12	11.2%
CN(C)c1ccc(/C=C2\CCCc3c2nc2ccccc2c3C(=O)O)cc1	2.2%
CCOC(=O)c1cc2c(C)n(-c3ccc(N(C)C)cc3)c(C)c2cc(C(=O)OCC)c1=O	-3.74%
CCOC(=O)c1cccc(NC(=O)c2ccc(N(C)C)cc2)c1	5.77%
C[n+]1c(-c2ccccc2)cc(-c2ccc(O)cc2)cc1-c1ccccc1	-0.313%
COc1cc(C=c2c3ccccc3n3c2cc(-c2ccccc2)[n+]3C)cc(OC)c1OC	6.14%

SMILES	inhibition
COc1ccc(C)cc1NS(=O)(=O)c1ccc2c(c1)N(C)CCO2	3.31%
COC(=O)C1CN(C(=O)c2ccc(OC(F)F)cc2)c2ccccc2O1 (stereo unspecified)	8.47%
CN(CC(=O)Nc1ccccc1Cl)CC(=O)N1CCc2ccccc21	-8.6%
CCOc1ccc(CC(=O)Nc2nccs2)cc1OCC	-1.94%
C=CCNc1nc(N)c([N+](=O)[O-])c(Nc2cccc(Cl)c2)n1	3.17%
CC(C)=CC(=O)Nc1nnc(-c2ccccc2C)s1	-8.76%
O=C(CNCc1ccc(Cl)cc1)N1CCc2ccccc2C1	-2.57%
O=C(CNCc1cccc(Cl)c1)N1CCc2ccccc2C1	-4.83%
CC(=NNc1nc2ccccc2s1)c1ccncn1	6.3%
Cc1ccnc(Nc2nc3ccccc3o2)n1	-3.68%
C/C(=N\Nc1nc2ccccc2s1)c1cccs1	-10%
Oc1ccccc1/C=N/Nc1nc2ccccc2o1	12%
COc1cc(/C=N/Nc2nc3ccccc3o2)cc(OC)c1O	1.3%
CN(C)c1ccc(/C=N/Nc2nc3ccccc3o2)cc1	-0.4%
CCCN1CCC(N(C)CCc2ccc(OC)c(OC)c2)CC1	-5.4%
CCOC(=O)C1=C(C)N(C[C@@H]2CC[C@@H](Cc3ccc(-c4ccccc4)cc3)O2)C(=O)NC1c1ccc(Cl)cc1 (stereo partly specified)	-4.34%
Cc1cccc(C)c1NC(=O)COC(=O)COc1ccc2c(C)cc(=O)oc2c1	10.5%
COc1ccccc1-n1nnnc1SCC(=O)NCC1CCCO1 (stereo unspecified)	-3.64%
Cc1cccc(NC(=S)N(CCCN2CCOCC2)Cc2cn(C)c3ccccc23)c1	4.41%
Cc1cc2c(cc1C)N(C(=O)CSC1=NCCS1)C(C)(C)c1ssc(=S)c1-2	14.7%
CC1(C)c2ssc(=S)c2-c2ccccc2N1C(=O)c1ccco1	2.72%
Cc1ccc2c(c1)-c1c(ssc1=S)C(C)(C)N2C(=O)CN1C(=O)c2ccccc2C1=O	28.5%
CCOc1ccc2c(c1)-c1c(ssc1=S)C(C)(C)N2C(=O)CSC1=NCCS1	20%
CCOC(=O)c1c(NC(=O)c2ccc(N3C(=O)[C@@H]4[C@H](C3=O)[C@H]3C=C[C@@H]4C3)cc2)sc2c1CCCC2	-7.09%

SMILES	inhibition
CC(C)C(=O)Nc1ccc(NC(=S)NC(=O)c2ccccc2F)cc1	1.28%
O=S(=O)(NCCc1cn2ccccc2n1)c1ccc2c(c1)CCCC2	25.4%
S=C(CN1CCCC1=S)NCCc1ccccc1	-5.27%
Cc1[nH]c2ccccc2c1CCNS(=O)(=O)c1ccc(S(N)(=O)=O)cc1	23.3%
CN(Cc1ccc(Cl)c(Cl)c1)C(=O)c1ccccc1SCC(=O)N1CCCC1	-4.06%
CN(C)Cc1c(C(=O)N/N=C/c2ccncc2)nnn1-c1nonc1N	6.41%
Cc1ccc(S(=O)(=O)N2[C@@H](c3cccc(C)c3)C(C(=O)O)=C[C@H]2CC2CCCC2)cc1	8.82%
Cc1ccc(-n2nnnc2SCC(=O)Nc2ccccc2N2CCCCC2)cc1C	-1.34%
Cc1cc(C)nc(NC(N)=NCCc2ccccc2)n1	-1.52%
CCCCSCCCNC(=O)C1CCC(CNS(=O)(=O)c2ccccc2)CC1 (stereo unspecified)	-20%
COc1cc(NC2c3ccccc3C(=O)N2Cc2ccc3c(c2)OCO3)cc(OC)c1 (stereo unspecified)	-1.58%
COc1ccc(NC2c3ccccc3C(=O)N2Cc2ccc3c(c2)OCO3)cc1 (stereo unspecified)	5.36%
O=C(NCCN1CCCCC1)Nc1ccc(Br)cc1	-24.7%
N#Cc1cc(N2CCCCC2)c([N+](=O)[O-])cc1C#N	9.08%
O=[N+]([O-])c1cc(F)c(N2CCCCC2)cc1N1CCOCC1	10.6%
O=C(CSc1n[nH]c(=O)[nH]c1=O)Nc1ccccc1C(=O)c1ccccc1	-9.72%
CCc1cccc(NC(=O)CCCN2C(=O)NC(C)(C)C2=O)c1	-6.41%
CCC(=O)Nc1ccc(F)c(Cl)c1	-2.47%
Cc1ccc(NC(=O)CCC(=O)Nc2ccc(C)cc2)cc1	4.02%
Cc1cccc(C)c1NC(=O)CCCCCC1NC(=O)NC1C (stereo unspecified)	24.2%
O=C(O)CCCCC1SCC2NC(=O)NC21 (stereo unspecified)	22.1%
CCc1cccc(NC(=O)CCSCCC(=O)Nc2cccc(CC)c2)c1	14.8%
COC(=O)CCCCC1SCC2NC(=O)NC21 (stereo unspecified)	1.31%
CCCCC(=O)Nc1ccc(F)c(Cl)c1	0.54%
